Mdm2 MdmX PPI: disrupts the human Mdm2-MdmX interaction; SaOS-2 split-luciferase Mdm2/MdmX complementation, luminescence; inhibition, % at 8 µM; hit rate 3% among 330,000; O15151+Q00987;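 active = inhibition of at least 50% at 8 µM in the primary screen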
Target sequence (O15151 whole entry, looked up): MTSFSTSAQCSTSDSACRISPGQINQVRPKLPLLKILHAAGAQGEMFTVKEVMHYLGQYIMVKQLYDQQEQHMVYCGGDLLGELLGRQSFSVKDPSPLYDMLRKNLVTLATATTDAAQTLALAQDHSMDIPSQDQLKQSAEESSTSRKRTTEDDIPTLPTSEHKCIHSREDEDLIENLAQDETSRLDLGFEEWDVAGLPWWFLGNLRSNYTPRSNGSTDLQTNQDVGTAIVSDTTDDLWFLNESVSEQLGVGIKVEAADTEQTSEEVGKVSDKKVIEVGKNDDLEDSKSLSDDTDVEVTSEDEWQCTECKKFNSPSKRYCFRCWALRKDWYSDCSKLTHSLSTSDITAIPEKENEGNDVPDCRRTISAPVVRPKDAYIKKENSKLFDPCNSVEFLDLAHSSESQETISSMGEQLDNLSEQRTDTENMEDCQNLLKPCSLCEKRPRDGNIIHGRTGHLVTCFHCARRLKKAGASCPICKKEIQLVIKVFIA
Target sequence (Q00987 whole entry, looked up): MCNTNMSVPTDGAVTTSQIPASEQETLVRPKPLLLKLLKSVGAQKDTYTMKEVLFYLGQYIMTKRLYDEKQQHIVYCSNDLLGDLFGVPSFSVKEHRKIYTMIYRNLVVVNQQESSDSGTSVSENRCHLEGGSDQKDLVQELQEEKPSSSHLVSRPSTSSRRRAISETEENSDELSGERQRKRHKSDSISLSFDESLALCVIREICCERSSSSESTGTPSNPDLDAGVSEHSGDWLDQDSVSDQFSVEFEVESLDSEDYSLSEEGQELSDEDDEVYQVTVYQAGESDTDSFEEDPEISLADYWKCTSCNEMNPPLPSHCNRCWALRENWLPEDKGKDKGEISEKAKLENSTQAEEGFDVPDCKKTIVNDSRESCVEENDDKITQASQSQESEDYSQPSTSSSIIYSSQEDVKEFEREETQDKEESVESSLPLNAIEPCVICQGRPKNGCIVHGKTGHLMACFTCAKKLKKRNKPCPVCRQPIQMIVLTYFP
TIM10 inh: growth inhibitors of TIM10 yeast strain | hit rate 1.4% among 330,000 | AID 463195 | S. cerevisiae TIM10 strain growth, BacTiter-Glo luminescence, 24 h | inhibition, % at 10 µM;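 active = inhibition of 40% or more at the single tested concentration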;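 note: wild-type TIM10 isogenic control strain grown at permissive 25 °C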
tim10-1 inh: inhibits growth of tim10-1 mutant yeast | hit rate 2.2% among 330,000 | inhibition, % at 20 µM | AID 463190 | S. cerevisiae tim10-1 ts strain growth, BacTiter-Glo, 24 h;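 active = inhibition of at least 40%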;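 note: mutant grown at 25 °C; 0% = DMSO wells with yeast and 100% = wells holding no yeast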
MPTP block: blocks calcium-induced mitochondrial swelling; isolated mouse mitochondria, Ca2+ swelling absorbance, 30 min; inhibition, % at 10 µM; hit rate 1.4% among 360,000;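 active = inhibition of 50% or more, scaled per plate between neutral and stimulator controls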;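 note: 0% = DMSO wells given calcium and 100% = 1 mM EGTA wells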
tim23-1 inh: tim23-1 yeast growth inhibition; S. cerevisiae tim23-1 growth, BacTiter-Glo luminescence, 24 h; inhibition, % at 20 µM; hit rate 1.3% among 330,000; AID 463212;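 active = growth inhibition of the mutant yeast at or above 50%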;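 note: temperature-sensitive mutant grown at 25 °C; plate controls were DMSO-treated mutant yeast for no effect and medium wells lacking yeast for full effect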
Mdm2-MdmX conf: human Mdm2/MdmX binding inhibition, confirmed. inhibition, % at 8 µM. hit rate 55% among 10,000. shares compounds with Mdm2 MdmX PPI. AID 489028. luminescent assay; in the data active = inhibition above about 40%
FLuc counter: full-length luciferase inhibition in Mdm2/MdmX counter-screen; shares compounds with Mdm2 MdmX PPI; SaOS-2 full-length luciferase counterscreen, luminescence; inhibition, % at 8 µM; hit rate 77% among 6,200;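 active = mean inhibition at 8 µM reaching about 37%, which flags the compound as non-specific, limit read from the data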;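 note: p53-null SaOS-2 cells with luciferase driven by a doxycycline-inducible promoter; compound on cells about two nights before reading with doxycycline added after day one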
* marks the source's active call; other numbers are inactive results. In the library only some 6.3% were active in any assay of this set; here they are far more common.

CCN1CCN(CCCNC(=O)c2ccc(/C=C3/Sc4ccccc4N(Cc4ccccc4F)C3=O)cc2)CC1 was read as Mdm2 MdmX PPI 94*, TIM10 inh -5, tim10-1 inh 27, MPTP block -3, tim23-1 inh 34, Mdm2-MdmX conf 74* and FLuc counter 24.
`CCCNC(=O)C1(C)CCCN(Cc2c(F)cccc2F)C1` (centres undefined) gave MPTP block -1.
CCOc1ccc2nc(Cl)c(C3CC(c4ccccc4)=NN3C(=O)c3ccco3)cc2c1 (centres undefined) was read as Mdm2 MdmX PPI 56*, TIM10 inh -5, tim10-1 inh 11, tim23-1 inh 2 and Mdm2-MdmX conf 8.
COc1ccc(NC(=O)c2cccc3ccccc23)cc1 was read as Mdm2 MdmX PPI 30, TIM10 inh 2, tim10-1 inh -6, MPTP block 0 and tim23-1 inh 2.
For CCOCCCNC(=O)c1cc2c(-c3ccc(Cl)cc3)nn(C)c2s1 the results were Mdm2 MdmX PPI 19, TIM10 inh 16, tim10-1 inh 37, MPTP block -2 and tim23-1 inh 38.
For O=C1c2ccccc2-c2onc3ccc(NCc4ccco4)c1c23 the results were Mdm2 MdmX PPI 58*, TIM10 inh 37, tim10-1 inh 5, MPTP block 6, tim23-1 inh 40 and Mdm2-MdmX conf 25.
Screening Cc1ccc(NC(=O)c2nc[nH]c2C(=O)NCCN(CCNC(=O)c2[nH]cnc2C(=O)Nc2ccc(C)cc2)CCNC(=O)c2[nH]cnc2C(=O)Nc2ccc(C)cc2)cc1 returned Mdm2 MdmX PPI 90*, TIM10 inh 12, tim10-1 inh 5, MPTP block 1, tim23-1 inh 19, Mdm2-MdmX conf 76* and FLuc counter 38*.
For COC(=O)c1c(C)[nH]c(-c2csc(N)n2)c1C the results were Mdm2 MdmX PPI 65*, TIM10 inh 0, tim10-1 inh -5, MPTP block 0, tim23-1 inh 4, Mdm2-MdmX conf 61* and FLuc counter 85*.
For CCCCCCCCCCCCCCCC(=O)Nc1ccn(C2OC(CO)C(O)C2O)c(=O)n1 (centres undefined) the results were MPTP block -3.
For Cc1cc(-c2csc3ncnc(N4CCN(C)CC4)c23)cc(C)c1C the results were Mdm2 MdmX PPI 36, TIM10 inh 18, tim10-1 inh 3, MPTP block 0 and tim23-1 inh 1.
Screening COCCNC(=O)C1(C)CCN(C(=O)/C=C/c2ccccc2)C1 (centres undefined) returned MPTP block 1.
`COc1cc2c(cc1NC(=O)COc1ccc3ccccc3c1)oc1ccccc12` gave Mdm2 MdmX PPI 62*, TIM10 inh -23, tim10-1 inh 22, MPTP block -1, tim23-1 inh 2 and Mdm2-MdmX conf 24.
CCCCOC(=O)Nc1ccc(S(=O)(=O)Nc2nc(C)cc(C)n2)cc1 was read as Mdm2 MdmX PPI -13, TIM10 inh -8, tim10-1 inh 15, MPTP block -3 and tim23-1 inh 11.
Screening O=C1CC(c2cc(F)ccc2F)c2cc3c(cc2N1)CCC3 (centres undefined) returned Mdm2 MdmX PPI 52*, TIM10 inh 32, tim10-1 inh 35, MPTP block 3, tim23-1 inh 47, Mdm2-MdmX conf 52* and FLuc counter 72*.
`Brc1ccc(-c2nnc3ccc(N4CCN(c5ccccc5)CC4)nn23)cc1` gave Mdm2 MdmX PPI 100*, TIM10 inh 7, tim10-1 inh 23, MPTP block 4, tim23-1 inh -12, Mdm2-MdmX conf 45* and FLuc counter 77*.
For O=C(NCc1ccccc1)c1cc(C2COCCN2C(=O)c2cccs2)on1 (centres undefined) the results were MPTP block 0.
CSc1ccc(CNC(=O)C2(C)CCCN(C(C)=O)C2)cc1 (centres undefined) was read as MPTP block 0.
`CC/C(=N/Nc1cccc(Cl)c1)c1cnnc(SC)n1` gave Mdm2 MdmX PPI 54*, TIM10 inh 2, tim10-1 inh -1, MPTP block 19, tim23-1 inh -23, Mdm2-MdmX conf 39 and FLuc counter 71*.
CCCCN(C)CCCNC(=O)c1cc(-c2cccnc2)nc2ccccc12 was read as Mdm2 MdmX PPI -24, TIM10 inh 8, tim10-1 inh -9, MPTP block 1 and tim23-1 inh 8.
